The record followed here is PubChem BioAssay.

SMILES strings stand for the structures. Activity calls are given as the source filed them. Unless noted, the rule behind the calls is not given here.

Assay [1] is described as follows: HepG2 liver cancer cell viability effects, profiling panel, resazurin fluorescence, 24 h, PK04 Diversity Set (AID 1172). To be noted: higher = more signal. On the technique in general: Resazurin is reduced to fluorescent resorufin, in cell work by metabolically active cells.
Assay [2] in a line: basal S. cerevisiae growth modulation, no modifier, primary screen, OD600, strain BY4716, 24 h, basal condition (AID 1173). Conditions: OD600, 24 h, higher = more signal, called active from +8 up or from −8 down.
Assay [3] can be described thus: MM1S myeloma cell viability, profiling panel, resazurin fluorescence, basal, 24 h, PK04 Diversity Set (AID 1174).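 Note: MM1S multiple myeloma cell line.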 To be noted: higher = more signal, called active from +8 up or from −8 down.
For assay [4], the target named is Dihydroorotate dehydrogenase (quinone), mitochondrial (Plasmodium falciparum (isolate 3D7)) (UniProt Q08210). Description: PfDHODH enzyme inhibitors, primary screen, biochemical, C-terminal His tag, absorbance 600 nm (AID 1175).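 Note: recombinant parasite enzyme with a five histidine tag at its C terminus.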 Conditions: DCIP absorbance 600 nm, higher = more signal, called active from +8 up or from −8 down.
Sequence of Dihydroorotate dehydrogenase (quinone), mitochondrial (Plasmodium falciparum (isolate 3D7)) (Q08210 whole entry, looked up): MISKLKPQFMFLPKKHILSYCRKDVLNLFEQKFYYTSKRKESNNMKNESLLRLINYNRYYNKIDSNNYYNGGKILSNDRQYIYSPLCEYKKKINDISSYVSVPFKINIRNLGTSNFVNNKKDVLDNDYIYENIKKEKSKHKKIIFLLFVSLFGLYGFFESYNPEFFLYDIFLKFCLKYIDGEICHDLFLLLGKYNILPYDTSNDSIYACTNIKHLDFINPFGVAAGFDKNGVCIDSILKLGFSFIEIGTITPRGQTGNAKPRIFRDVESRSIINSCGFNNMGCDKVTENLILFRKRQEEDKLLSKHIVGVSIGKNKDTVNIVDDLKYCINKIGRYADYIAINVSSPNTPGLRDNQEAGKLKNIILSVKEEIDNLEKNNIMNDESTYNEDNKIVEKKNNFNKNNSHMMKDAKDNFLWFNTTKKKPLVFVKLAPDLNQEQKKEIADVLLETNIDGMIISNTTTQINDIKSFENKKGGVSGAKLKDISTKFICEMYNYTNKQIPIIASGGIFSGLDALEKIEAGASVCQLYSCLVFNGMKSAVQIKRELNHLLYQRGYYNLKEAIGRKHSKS
Assay [5] is described as follows: P. aeruginosa biofilm formation inhibitors, primary screen, strain PAO1, LB-PBS medium, absorbance 600 nm (AID 1176). Conditions: P. aeruginosa PAO1 growth/biofilm, A600, 12 h; higher = more signal.
Assay [6] is described as follows: S. cerevisiae RM11-1a growth modifiers, primary screen, strain RM11-1a, OD600, basal, 24 h (AID 1177).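 Note: cultures grown under basal conditions with no added stressor.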 Conditions: OD600, 24 h, higher = more signal, called active from +8 up or from −8 down.
Assay [7] is described as follows: E. coli acrAB mutant growth effects, primary screen, E. coli filamentation inducers, strain DRC39, OD650, 24 h (AID 1178).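 Note: growth measured as culture turbidity by optical density at 650 nm.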 To be noted: higher = more signal, called active from +8 up or from −8 down.
The nature of assay [8]: E. coli acrAB mutant growth effects, primary screen, E. coli filamentation inducers, strain DRC39, OD650, 48 h (AID 1179).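 Note: screen aims at cell division blockers that make cells filament.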 To be noted: E. coli DRC39 delta-acrAB growth, higher = more signal, called active from +8 up or from −8 down.
Assay [9] is described as follows: RPMI8226 myeloma cell viability, profiling panel, resazurin fluorescence, basal, 24 h, PK04 Diversity Set (AID 1180).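 Note: RPMI8826 multiple myeloma cell line at 5000 cells per well.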 To be noted: higher = more signal.
For assay [10], the target named is E3 ubiquitin-protein ligase XIAP (Homo sapiens) (UniProt P98170). Description: XIAP binders, primary screen, biophysical, small-molecule microarray, fluorescence 635 nm (AID 1181).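 Note: score merges 667 nm emission and signal to noise over triplicate slides.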 Conditions: small-molecule microarray binding, higher = more signal.
Sequence of E3 ubiquitin-protein ligase XIAP (Homo sapiens) (P98170 whole entry, looked up): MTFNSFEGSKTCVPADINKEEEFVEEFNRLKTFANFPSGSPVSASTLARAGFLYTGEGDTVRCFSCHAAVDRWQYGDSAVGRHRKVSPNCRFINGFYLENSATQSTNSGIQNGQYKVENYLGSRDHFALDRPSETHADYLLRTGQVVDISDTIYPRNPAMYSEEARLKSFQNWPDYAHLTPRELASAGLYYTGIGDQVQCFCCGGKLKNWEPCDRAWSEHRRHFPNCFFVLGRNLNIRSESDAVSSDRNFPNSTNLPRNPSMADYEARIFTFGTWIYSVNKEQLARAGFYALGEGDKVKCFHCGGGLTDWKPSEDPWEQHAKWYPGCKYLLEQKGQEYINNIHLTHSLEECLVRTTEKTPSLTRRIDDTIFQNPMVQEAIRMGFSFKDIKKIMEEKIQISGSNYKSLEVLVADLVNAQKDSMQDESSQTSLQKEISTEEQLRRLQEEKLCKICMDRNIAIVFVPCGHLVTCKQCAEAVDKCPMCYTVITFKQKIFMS
Assay [11] deals with XIP peptide (Xip251-270) binding. Description: small-molecule binders of XIP peptide, primary screen, biochemical, small-molecule microarray, fluorescence 635/667 nm, 0.1 µg/mL protein (AID 1182). Conditions: fluorescent protein binding, 635 nm, higher = more signal, called active from +8 up or from −8 down.
For another assay, the system named is XIP peptide (Xip251-270). Description: small-molecule binders of XIP peptide, primary screen, biochemical, small-molecule microarray, fluorescence 635/667 nm, 0.5 µg/mL protein (AID 1183). To be noted: small-molecule microarray binding, fluorescence 635 nm; higher = more signal.
Assay [12] is described as follows: Plasmodium falciparum growth inhibition, primary screen, strain 3D7, DAPI fluorescence, 100 nL (AID 1184).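 Note: parasites grown inside human red blood cells in medium with human serum.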 To be noted: P. falciparum 3D7 growth, 3 d, higher = more signal.
Assay [13] concerns the target Homeobox protein Hox-A13 (Mus musculus) (UniProt Q62424). Description: inhibitors of HoxA13-DNA binding, primary screen, biochemical, fluorescence polarization, labeled oligonucleotide (AID 1185). To be noted: 15 min, higher = more signal, called active from +8 up or from −8 down. (Polarisation of emitted light reports the rotation of a fluorescent probe.)
Assay [14] can be described thus: inhibitors of hydroxyurea-induced Chk1 phosphorylation, primary screen, imaging, HeLa, phospho-Chk1 antibody, percent positive cells (AID 1186). Conditions: hydroxyurea-induced phospho-Chk1 immunofluorescence imaging, higher = more signal.
A short description of assay [15]: inhibitors of hydroxyurea-induced Chk1 phosphorylation, primary screen, imaging, HeLa, phospho-Chk1 nuclear intensity (AID 1187). To be noted: hydroxyurea-induced phospho-Chk1 immunofluorescence imaging, higher = more signal.

Sequence of Homeobox protein Hox-A13 (Mus musculus) (Q62424 whole entry, looked up): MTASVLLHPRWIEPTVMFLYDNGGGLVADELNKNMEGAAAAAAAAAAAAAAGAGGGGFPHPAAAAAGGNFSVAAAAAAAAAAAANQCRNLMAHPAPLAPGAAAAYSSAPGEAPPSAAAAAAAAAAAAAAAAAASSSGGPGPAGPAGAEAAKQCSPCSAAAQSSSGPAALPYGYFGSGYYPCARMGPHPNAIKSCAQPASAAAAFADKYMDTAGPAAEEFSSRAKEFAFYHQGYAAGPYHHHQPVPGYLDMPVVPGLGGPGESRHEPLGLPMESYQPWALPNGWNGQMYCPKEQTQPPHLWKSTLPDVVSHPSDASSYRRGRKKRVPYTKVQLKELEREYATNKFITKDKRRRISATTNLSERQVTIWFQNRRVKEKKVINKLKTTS

With `CO[C@H]1O[C@H](CO)[C@@H](OC(=O)CCc2ccccc2)[C@@H]2OC(=O)[C@@H](Cc3ccccc3)C/C=C/C[C@H](Cc3ccccc3)C(=O)O[C@@H]12`, the z-score in [1] is 0.195; in [2], -0.559 (inactive); in assay [3], -0.887 (inactive); in assay [5], -0.661 (inactive); in assay [6], 0.532 (inactive); in assay [7], 1.06 (inactive). The z-score is 1.79 (inactive) in [8]; 0.943 in [9]; -0.655 in [12]; -3.06 (inactive) in assay [13]; -0.682 (inactive) in [14]; -0.379 (inactive) in assay [15]. Moreover, the composite z-score in assay [4] is -1.53 (inactive); in [10], 0.913; in assay [11] it was -0.315 (inactive); in the assay with XIP peptide (Xip251-270) it was 0.506.

`CCOC(=O)C1=C[C@@H](C(C)(C)C)N(S(=O)(=O)c2ccc(C)cc2)[C@H]1c1cccc2ccccc12`: the z-score was -0.433 in [1]; 3.26 (inactive) in assay [2]; -0.835 (inactive) in assay [3]; 0.312 (inactive) in assay [5]; 3.01 (inactive) in assay [6]; -0.624 (inactive) in assay [7]. For the same molecule, the z-score in assay [8] was -0.511 (inactive); in [9], -2.66; in assay [12] it was -1.93; in assay [13] it was 0.961 (inactive); in assay [14] it was 0.721 (inactive); in [15] it was 0.521 (inactive). Moreover, the composite z-score was 0.716 (inactive) in assay [4], 0.307 in assay [10], -0.247 (inactive) in assay [11] and 0.236 in the assay with XIP peptide (Xip251-270).

Regarding `CCCCNC(=O)c1ccc(C#CC(C)(C)C)c(OC(C)=O)c1`, the z-score in assay [1] is 0.111; in [2], -2.59 (inactive); in assay [3], 0.611 (inactive); in [5], -0.517 (inactive); in [6], 0.516 (inactive); in assay [7], 1.27 (inactive). For the same molecule, the z-score was 0.256 (inactive) in assay [8]; 0.116 in assay [9]; -1.74 in assay [12]; -5.71 (inactive) in [13]; 0.13 (inactive) in assay [14]; 0.411 (inactive) in assay [15]. In addition, the composite z-score in assay [4] is -1.14 (inactive); in assay [10], -0.283; in assay [11] it was 0.0374 (inactive); in the assay with XIP peptide (Xip251-270), 0.222.

Consider `COC(=O)[C@@]1(Cc2ccc(F)cc2)[C@H]2c3cc(C(=O)N4CCCC4)n(CCc4c[nH]c5ccccc45)c3C[C@H]2CN1C(=O)c1ccccc1`, for which the z-score is -1.03 in assay [1]; 1.74 (inactive) in assay [2]; -2.23 (inactive) in assay [3]; 0.343 (inactive) in assay [5]; 0.0323 (inactive) in assay [6]; -1.4 (inactive) in assay [7]. Moreover, the z-score in [8] is -0.319 (inactive); in assay [9], -2.94; in assay [12] it was -1.55; in [13] it was -3.15 (inactive); in assay [14], 0.916 (inactive); in assay [15], 0.634 (inactive). Besides, the composite z-score was -0.106 (inactive) in [4], -0.018 in assay [10], 0.0236 (inactive) in [11] and 0.714 in the assay with XIP peptide (Xip251-270).

As to `COCCOC(=O)N1C(=O)[C@@]2(c3cc(C#CCCO)ccc31)[C@H](C(=O)Nc1nc3ccccc3s1)[C@H]1C(=O)O[C@H](c3ccccc3)[C@H](c3ccccc3)N1[C@@H]2c1ccc(O)cc1`, the z-score in [1] was -0.0461; in [2] it was 1.26 (inactive); in assay [3], -0.159 (inactive); in [5] it was 0.325 (inactive); in assay [6], 1.52 (inactive); in [7], -0.356 (inactive). Also, the z-score in [8] was -1.07 (inactive); in assay [9] it was -0.358; in [12] it was -1.45; in assay [13], -3.01 (inactive); in assay [14], -0.225 (inactive); in assay [15] it was -0.445 (inactive). Further, the composite z-score is 1.35 (inactive) in assay [4], -0.105 in assay [10], 3.02 (inactive) in assay [11] and 0.765 in the assay with XIP peptide (Xip251-270).

As for `COCC(=C=CC[C@H](O)c1ccc(OCCO)cc1)CCO`, the z-score is 0.996 in assay [1]; -0.415 (inactive) in assay [2]; 0.654 (inactive) in [3]; -0.0342 (inactive) in assay [5]; 0.137 (inactive) in assay [6]; 0.53 (inactive) in [7]. Moreover, the z-score in assay [8] was 0.209 (inactive); in assay [9] it was 0.854; in assay [12] it was -2.93; in [13], -3.28 (inactive); in assay [14], -0.638 (inactive); in assay [15] it was -0.571 (inactive). The composite z-score in assay [4] is -1.15 (inactive); in [10], 0.102; in [11] it was 0.407 (inactive); in the assay with XIP peptide (Xip251-270), -0.252.

For `COC(=O)[C@@]1(Cc2ccc(F)cc2)[C@H]2c3cc(C(=O)N4CCCC4)n(Cc4ccc(C)c(F)c4F)c3C[C@H]2CN1C(=O)c1ccccc1`, the z-score in assay [1] is -1.15; in [2], 0.289 (inactive); in assay [3], -1.42 (inactive); in assay [5], 1 (inactive); in assay [6], 0.22 (inactive); in assay [7] it was -0.107 (inactive). The z-score is -0.11 (inactive) in assay [8]; -0.588 in assay [9]; -1.53 in assay [12]; -6.02 (inactive) in [13]; 0.533 (inactive) in assay [14]; 0.459 (inactive) in assay [15]. The composite z-score in assay [4] was -1.23 (inactive); in assay [10], -0.0483; in [11], -0.0082 (inactive); in the assay with XIP peptide (Xip251-270), -0.953.

Regarding `N[C@@H](Cc1ccccc1)C(=O)NCc1cn(Cc2ccccc2)nn1`, the z-score in assay [1] is 0.68; in [2], -1.38 (inactive); in assay [3], 0.323 (inactive); in assay [5], -0.452 (inactive); in assay [6], -0.0114 (inactive); in assay [7], 1.35 (inactive). In addition, the z-score was 0.614 (inactive) in assay [8]; 0.449 in assay [9]; -0.581 in assay [12]; -0.368 (inactive) in assay [13]; -0.167 (inactive) in [14]; 0.0852 (inactive) in assay [15]. Also, the composite z-score in assay [4] is -0.777 (inactive); in assay [10], -0.227; in [11] it was -0.221 (inactive); in the assay on XIP peptide (Xip251-270) it was -0.984.

Regarding `COc1ccc(C#Cc2ccc3c(c2)[C@]2(C(=O)N3)[C@H](c3ccc(OCCO)cc3)N3[C@H](c4ccccc4)[C@H](c4ccccc4)OC(=O)[C@H]3[C@@H]2C(=O)NC[C@H](O)c2ccccc2)cc1`, the z-score is 0.0814 in [1]; 3.07 (inactive) in [2]; -0.883 (inactive) in assay [3]; 2.34 (inactive) in assay [5]; 4.84 (inactive) in assay [6]; 0.595 (inactive) in [7]. Moreover, the z-score in [8] was 0.863 (inactive); in assay [9], -1.08; in assay [12], -1.78; in assay [13] it was -1.01 (inactive); in assay [14], -0.387 (inactive); in [15], -0.263 (inactive). Also, the composite z-score in assay [4] is -18.4 (active); in assay [10], 0.18; in assay [11], 0.47 (inactive); in the assay with XIP peptide (Xip251-270), 0.691.

For the molecule `C=CCOC(=O)[C@@H]1[C@H]2C(=O)O[C@H](c3ccccc3)[C@H](c3ccccc3)N2[C@H](c2ccc(OCCOC(=O)[C@@H]3C[C@@H]4C(=O)N[C@@H](CCCC[N+](C)(C)C)C(=O)N4[C@@H]3c3ccc(O)cc3)cc2)[C@@]12C(=O)Nc1ccc(I)cc12`, the z-score in [1] is 0.945; in assay [2] it was -0.398 (inactive); in assay [3] it was -0.596 (inactive); in assay [5], 0.379 (inactive); in [6], 1.39 (inactive); in assay [7] it was -0.507 (inactive). The z-score in [8] is -0.809 (inactive); in [9] it was -0.0426; in assay [12], -1.11; in assay [13], 6.56 (inactive); in assay [14], 0.355 (inactive); in assay [15] it was 0.521 (inactive). Moreover, the composite z-score in assay [4] is -2.02 (inactive); in assay [10], -0.124; in [11] it was 0.481 (inactive); in the assay on XIP peptide (Xip251-270) it was 0.808.
